A selection: hits, their analogues and other compounds. The true share with any hit is near 11%.
JMJD2A Tudor inh: blocks the human JMJD2A Tudor domain | AlphaScreen JMJD2A-Tudor / H3K4me3 peptide binding | Potency, µM (titrated, usually from 114 µM), without a hit: at the highest dose activity change, negative = inhibition, most hits filed as inhibitors | 4.4% of 390,000 active | AID 504339; also: % is scaled to controls: 0 for no effect and ±100 for the full control effect; nearly all actives have a fitted effect of over 50% in size
BAZ2B block: inhibitors of human BAZ2B bromodomain. Q9UIF8. AlphaScreen BAZ2B-H3K14Ac peptide displacement. Potency, µM (doses to about 114 µM), without a hit: at the highest dose activity change, negative = inhibition, usual class: inhibitors. 4.4% of 360,000 active. AID 504333; also: % is scaled to controls: 0 for no effect and ±100 for the full control effect; nearly all actives have a fitted effect of over 60% in size
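Multi-concentration screen (max 110 uM) measuring displacement of acetylated histone H3 peptide from BAZ2B by AlphaScreen, using 50 nM protein, 50 nM peptide and 10 ug/mL streptavidin donor plus Ni-chelate acceptor beads.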
G9a block: G9a (human) methyltransferase inhibition. AID 504332. Potency, µM (titrated, usually from 102 µM), for the others: top-dose activity, negative = inhibition, actives largely listed as inhibitors. G9a H3K9 monomethylation, AlphaScreen, 2 h. Q96KQ7. 8.8% of 350,000 active; also: % is scaled to controls: 0 for no effect and ±100 for the full control effect; nearly all actives have a fitted effect of over 75% in size
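Methyltransferase reactions run at room temperature for 2 h (20 nM enzyme, 500 nM biotin-H3K9 peptide, 20 uM SAM) after a 15 min compound preincubation; product detected by AlphaScreen beads and anti-H3K9me1 antibody.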
HP1b chromo inh: inhibitors of HP1-beta chromodomain binding to methylated histone tails; AlphaScreen HP1-beta / biotin-H3K9me3 peptide binding; 0.56% of 390,000 active; P83916; Potency, µM (doses to about 114 µM), inactives show at the top dose activity change, negative = inhibition, usual class: inhibitors; also: nearly all actives have a fitted effect of over 70% in size
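AlphaScreen: HP1-beta (50 nM) preformed 30 min with biotin-H3(1-18)K9me3 peptide (50 nM) in PBS pH 7.4, 0.01% Tween-20. Compound added for 30 min at RT, then streptavidin donor/nickel chelate acceptor beads (10 ug/mL) for 30 min.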
L3MBTL1 inh: L3MBTL1 (human) inhibition | AlphaScreen L3MBTL1–H3K9me1 peptide binding | Potency, µM (highest dose often 57.1 µM), inactives show top-dose activity, negative = inhibition, usual class: inhibitors | 0.66% of 230,000 active | AID 485360; also: % is scaled to controls: 0 for no effect and ±100 for the full control effect; nearly all actives have a fitted effect of over 60% in size
Target sequence (Q9Y468 whole entry, looked up): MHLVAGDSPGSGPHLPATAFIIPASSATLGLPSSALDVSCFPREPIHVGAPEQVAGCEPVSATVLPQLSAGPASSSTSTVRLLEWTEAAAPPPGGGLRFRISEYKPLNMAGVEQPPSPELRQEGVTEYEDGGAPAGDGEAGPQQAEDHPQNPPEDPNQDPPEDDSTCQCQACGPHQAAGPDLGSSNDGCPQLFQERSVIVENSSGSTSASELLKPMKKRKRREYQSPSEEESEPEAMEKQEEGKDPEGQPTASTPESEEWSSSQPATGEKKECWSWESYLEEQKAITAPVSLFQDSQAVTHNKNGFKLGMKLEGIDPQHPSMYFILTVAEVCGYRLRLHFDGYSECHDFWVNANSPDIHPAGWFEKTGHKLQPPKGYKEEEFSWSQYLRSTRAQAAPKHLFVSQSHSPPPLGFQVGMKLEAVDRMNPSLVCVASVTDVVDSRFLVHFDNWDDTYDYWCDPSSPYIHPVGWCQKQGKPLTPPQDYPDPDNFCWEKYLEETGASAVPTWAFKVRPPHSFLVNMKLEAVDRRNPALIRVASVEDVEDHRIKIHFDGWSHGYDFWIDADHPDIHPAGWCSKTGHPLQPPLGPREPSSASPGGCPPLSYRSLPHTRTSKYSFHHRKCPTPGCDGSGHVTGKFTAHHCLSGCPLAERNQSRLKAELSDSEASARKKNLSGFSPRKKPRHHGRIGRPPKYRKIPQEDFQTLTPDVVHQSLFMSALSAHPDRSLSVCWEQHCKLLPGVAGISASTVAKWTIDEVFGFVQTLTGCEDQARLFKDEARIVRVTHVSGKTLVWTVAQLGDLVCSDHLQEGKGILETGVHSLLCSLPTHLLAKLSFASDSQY
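Read-out is AlphaScreen signal from streptavidin donor and nickel chelate acceptor beads (10 ug/mL final each) bridging L3MBTL1 (50 nM) and biotinylated K9-monomethylated H3(1-15) peptide (75 nM), after 30 min compound exposure at room temperature.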
Starred values were filed as active, the others as inactive; [ ] = another dose, or the depositor's remark. Calls follow the shape of the dose curve; as a rule, active = well fitted inhibition curve with a large enough effect; inconclusive = small, poorly fitted or top-dose-only effect; inactive = no such curve, though single readings can be large or run the other way. Potency is read from the fitted curve at half-maximal effect.

What do the screens show for `O=C(CSc1nnc(SCc2ccc(Cl)cc2)s1)N/N=C/c1c(Cl)cccc1Cl`?
JMJD2A Tudor inh: -8.4%; BAZ2B block: 7.4%; G9a block: 17.0%[59 µM]; HP1b chromo inh: 32.9%; L3MBTL1 inh: 1.8%

How did O=C(NCc1cccc(F)c1)C1CCN(c2nn3cc(-c4ccc(F)cc4)nc3s2)CC1 do in these assays?
JMJD2A Tudor inh: -10.9%; BAZ2B block: 4.4%; G9a block: 1.3%[59 µM]; HP1b chromo inh: 5.0%

How did Cc1ccc(NC(=O)CSc2nnc(-c3ccccn3)n2N)c(Br)c1 do in these assays?
JMJD2A Tudor inh: inconclusive; BAZ2B block: 12.6µM*; G9a block: 1.0%; HP1b chromo inh: 26.5%; L3MBTL1 inh: 25.1µM*

What do the screens show for `COc1ccc(C(=O)Nc2ccc(OCc3cc(=O)n4ccccc4n3)cc2)cc1`?
JMJD2A Tudor inh: -11.7%; BAZ2B block: 1.7%; G9a block: -4.6%[59 µM]; HP1b chromo inh: -2.3%[57 µM]

How did CC1=NN(c2ccccc2)C(=O)C1N=Nc1ccc(N)cc1 (stereo not given) do in these assays?
JMJD2A Tudor inh: inconclusive; BAZ2B block: 12.6µM*; G9a block: inconclusive; HP1b chromo inh: inconclusive; L3MBTL1 inh: 25.1µM*

What do the screens show for `COc1cc(NC(=O)c2nnn(CC(=O)Nc3cc(C)ccc3C)c2N)cc(OC)c1`?
JMJD2A Tudor inh: 4.5%; BAZ2B block: 8.5%[57.1 µM]; G9a block: 12.8%[59 µM]; HP1b chromo inh: 49.9%

How did Cc1ccc(C2NC(=O)c3c(sc(C)c3C)N2)c(O)c1 (stereo not given) do in these assays?
JMJD2A Tudor inh: -17.2%; BAZ2B block: 6.1%; G9a block: 31.6µM*; HP1b chromo inh: 19.4%

How did O=c1[nH][nH]c2c(N=Cc3ccccc3O)ccc(F)c12 do in these assays?
JMJD2A Tudor inh: inconclusive; BAZ2B block: 10µM*; G9a block: 8.91µM*; HP1b chromo inh: 11.2µM*; L3MBTL1 inh: 3.55µM*

What do the screens show for `CNC(=S)N/N=C/c1cn(CCOc2ccccc2OC)c2ccccc12`?
JMJD2A Tudor inh: -30.1%; BAZ2B block: inconclusive; G9a block: 7.7%[59 µM]; HP1b chromo inh: -7.5%; L3MBTL1 inh: -18.1%

How did CSc1ccc(/C=N/NC(=O)c2ccc(C)c(C)c2)cc1 do in these assays?
JMJD2A Tudor inh: inconclusive; BAZ2B block: 50.1µM*; G9a block: -4.3%[59 µM]; HP1b chromo inh: 18.5%; L3MBTL1 inh: -13.0%

What do the screens show for `CN(C)NC(=S)NC1CCS(=O)(=O)C1` (stereo not given)?
JMJD2A Tudor inh: 31.6µM*; BAZ2B block: -16.3%; G9a block: 50.1µM*; HP1b chromo inh: 9.8%; L3MBTL1 inh: -2.5%

Results for Cc1c(Cl)ccc2c1NC(=O)[C@]21[C@@H]2C(=O)N(Cc3ccccc3)C(=O)[C@@H]2[C@@H]2CCCN21 ?
JMJD2A Tudor inh: 11.0%[11.4 µM]; BAZ2B block: -23.4%; G9a block: 44.7µM*; HP1b chromo inh: 2.5%; L3MBTL1 inh: -21.6%

How did Cc1ccc2oc3c(c(=O)c2c1)C(c1ccc(O)cc1)N(c1nc(C)c(C)s1)C3=O (stereo not given) do in these assays?
JMJD2A Tudor inh: -6.2%; BAZ2B block: -0.2%; G9a block: 11.7%[59 µM]; HP1b chromo inh: 7.8%

What do the screens show for `C/C(=N/Nc1ccnc2cc(Cl)ccc12)c1ccc(O)cc1`?
JMJD2A Tudor inh: inconclusive; BAZ2B block: 44.7µM*; G9a block: 22.5%[2.33 µM]; HP1b chromo inh: -12.8%; L3MBTL1 inh: -16.8%

What do the screens show for `CC(=O)c1ccc(N2CCN(c3ccc(S(=O)(=O)NCCN(C)C)cc3[N+](=O)[O-])CC2)cc1`?
JMJD2A Tudor inh: -7.0%; BAZ2B block: inconclusive; HP1b chromo inh: 31.7%

How did CN(N)C(=S)Nc1ccc(F)cc1 do in these assays?
JMJD2A Tudor inh: -7.7%; BAZ2B block: -16.8%; G9a block: 50.1µM*; HP1b chromo inh: 43.2%; L3MBTL1 inh: 11.1%

What do the screens show for `Cc1cc(Br)ccc1NC(=O)C1C2CCC(O2)C1C(=O)O` (stereo not given)?
JMJD2A Tudor inh: -4.5%; BAZ2B block: -1.1%; G9a block: 31.6µM*; HP1b chromo inh: 63.9%; L3MBTL1 inh: 3.8%

What do the screens show for `O=C(CCCCn1c(=S)[nH]c2ccsc2c1=O)NCc1ccco1`?
JMJD2A Tudor inh: 25.1µM*; BAZ2B block: -31.9%; G9a block: 22.4µM*; HP1b chromo inh: -14.7%; L3MBTL1 inh: -4.8%

What do the screens show for `COc1ccc(NC(=O)C2CCCN(S(=O)(=O)c3ccc4c(c3)CCCC(=O)N4)C2)c(OC)c1` (stereo not given)?
JMJD2A Tudor inh: -20.7%; BAZ2B block: 6.3%[57.1 µM]; G9a block: -4.9%[59 µM]; HP1b chromo inh: -11.2%

Results for O=C(CSc1nc(=O)[nH]c2c1CCC2)NCc1ccc(Cl)cc1 ?
JMJD2A Tudor inh: 5.8%; BAZ2B block: 4.7%; G9a block: 9.7%[59 µM]; HP1b chromo inh: 27.0%

How did CC(C)NC(=O)N1CCN(S(=O)(=O)c2ccc3c(ccn3C)c2)CC1 do in these assays?
JMJD2A Tudor inh: -12.8%; BAZ2B block: 0.7%; G9a block: -0.5%[59 µM]; HP1b chromo inh: 21.7%[57 µM]

How did O=S(=O)(c1ccc(-c2cc(C(F)(F)F)on2)s1)N1CCN(c2cccc(Cl)c2)CC1 do in these assays?
JMJD2A Tudor inh: -1.3%; BAZ2B block: 2.1%; G9a block: inconclusive; HP1b chromo inh: 37.9%

Results for CC(=O)N/C(=C\c1ccc(F)cc1)C(=O)OC(C)C ?
JMJD2A Tudor inh: -5.0%; BAZ2B block: 6.6%; G9a block: 3.0%[59 µM]; HP1b chromo inh: 37.4%; L3MBTL1 inh: -4.5%

What do the screens show for `Clc1ccc(OCc2nn3c(-c4ccco4)nnc3s2)c(Cl)c1`?
JMJD2A Tudor inh: inconclusive; BAZ2B block: 56.2µM*; G9a block: -38.7%[2.33 µM]; HP1b chromo inh: 13.3%

How did CC(=O)c1cccc([N+](=O)[O-])c1 do in these assays?
JMJD2A Tudor inh: -7.6%; BAZ2B block: 1.2%; G9a block: -2.5%[0.501 µM]; HP1b chromo inh: 22.0%; L3MBTL1 inh: -3.1%

Results for CCCCNC(=O)CSc1nc(O)c(Cc2ccc(OC)cc2)c(=O)[nH]1 ?
JMJD2A Tudor inh: 0.0%; BAZ2B block: -19.0%; G9a block: 8.3%; HP1b chromo inh: 17.3%

Results for O=C(CS(=O)CC(=O)Nc1cccnc1)Nc1ccc(F)cc1 (stereo not given) ?
JMJD2A Tudor inh: -6.2%; BAZ2B block: 6.2%; G9a block: -18.6%; HP1b chromo inh: 51.7%

How did COc1cccc(NC(=O)c2oc3ccccc3c2NC(=O)c2ccc(OC(C)C)cc2)c1 do in these assays?
JMJD2A Tudor inh: -16.2%; BAZ2B block: -11.9%; G9a block: -19.3%[59 µM]; HP1b chromo inh: 27.7%

How did CCN(c1ccc(NS(=O)(=O)c2cc(Cl)ccc2Cl)cc1)C(C)C do in these assays?
JMJD2A Tudor inh: 50.1µM*; BAZ2B block: 35.5µM*; G9a block: 7.08µM*; HP1b chromo inh: inconclusive; L3MBTL1 inh: inconclusive

How did CCOC(=O)c1c(NC(=O)COC(=O)/C=C/c2ccco2)sc2c1CC(C)(C)NC2(C)C do in these assays?
JMJD2A Tudor inh: inconclusive; BAZ2B block: inconclusive; G9a block: 15.8µM*; HP1b chromo inh: inconclusive; L3MBTL1 inh: inconclusive

What do the screens show for `Cc1ccc(C)c(N2CCN(C(=O)c3cc(S(=O)(=O)N4CCCCC4)cn3C)CC2)c1`?
JMJD2A Tudor inh: inconclusive; BAZ2B block: -30.0%; G9a block: -29.6%[59 µM]; HP1b chromo inh: -1.9%[57 µM]

Results for Nc1ccc(O)cc1C(=O)OCC(=O)c1ccc(C2CCCCC2)cc1 ?
JMJD2A Tudor inh: inconclusive; BAZ2B block: 39.8µM*; G9a block: 44.7µM*; HP1b chromo inh: inconclusive; L3MBTL1 inh: -15.0%

Results for C=CCn1c(Sc2ncc([N+](=O)[O-])s2)n[nH]c1=O ?
JMJD2A Tudor inh: -24.3%; BAZ2B block: -17.6%; G9a block: 11.2µM*; HP1b chromo inh: -9.1%; L3MBTL1 inh: 1.7%
